Laboratory results taken from PMC4336329 (PLoS ONE, 2015).
The campaign covered roughly 310,000 compounds. About 14,000 (4.5%) showed an effect of 50% or more. Effects have a minus sign here. The sample holds strong results, similar compounds and a random draw of the others, so the mix is not that of the screen.

biological target: human ether-à-go-go-related gene (hERG) potassium channel (human, UniProt Q12809); assay: primary screen, population patch clamp on CHO cells stably expressing hERG; higher = less effect of the substance
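Also: peak tail current of the secondary pulse compared with the same well before compound.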

Sequence of human ether-à-go-go-related gene (hERG) potassium channel (Q12809 whole entry, looked up): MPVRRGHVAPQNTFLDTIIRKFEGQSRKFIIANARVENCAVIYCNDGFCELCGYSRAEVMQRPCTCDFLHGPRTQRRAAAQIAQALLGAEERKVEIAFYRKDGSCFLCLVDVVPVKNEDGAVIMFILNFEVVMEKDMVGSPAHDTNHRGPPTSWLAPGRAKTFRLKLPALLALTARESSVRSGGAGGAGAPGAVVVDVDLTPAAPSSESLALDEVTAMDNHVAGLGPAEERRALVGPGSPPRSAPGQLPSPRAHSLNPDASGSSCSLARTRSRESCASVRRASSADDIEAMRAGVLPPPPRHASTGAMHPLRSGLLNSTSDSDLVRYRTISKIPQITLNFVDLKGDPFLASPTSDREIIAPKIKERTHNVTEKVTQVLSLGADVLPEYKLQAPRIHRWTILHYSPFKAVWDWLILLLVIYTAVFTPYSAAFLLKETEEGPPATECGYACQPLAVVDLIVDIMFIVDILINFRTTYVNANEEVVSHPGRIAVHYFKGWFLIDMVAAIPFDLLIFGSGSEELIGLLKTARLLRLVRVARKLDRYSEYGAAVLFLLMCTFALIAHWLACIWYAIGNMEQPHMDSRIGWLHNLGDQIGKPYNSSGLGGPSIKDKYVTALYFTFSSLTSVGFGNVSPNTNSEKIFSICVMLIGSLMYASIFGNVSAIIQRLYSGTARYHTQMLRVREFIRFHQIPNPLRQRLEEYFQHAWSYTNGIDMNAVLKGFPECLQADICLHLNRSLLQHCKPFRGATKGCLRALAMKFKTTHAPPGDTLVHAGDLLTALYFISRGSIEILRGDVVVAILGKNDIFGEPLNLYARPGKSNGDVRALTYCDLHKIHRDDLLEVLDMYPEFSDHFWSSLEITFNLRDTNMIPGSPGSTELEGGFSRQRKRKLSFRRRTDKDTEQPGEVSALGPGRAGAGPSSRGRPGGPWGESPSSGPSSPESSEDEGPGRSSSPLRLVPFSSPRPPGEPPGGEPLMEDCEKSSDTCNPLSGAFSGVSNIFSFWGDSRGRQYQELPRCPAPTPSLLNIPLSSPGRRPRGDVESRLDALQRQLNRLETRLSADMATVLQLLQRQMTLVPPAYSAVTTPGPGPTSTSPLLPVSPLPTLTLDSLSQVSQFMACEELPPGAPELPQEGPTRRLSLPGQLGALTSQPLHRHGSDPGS

Row | Compound | hERG current change (%, negative = inhibition) at 10uM [%]
1 | CC(=O)Nc1ccc(S(=O)(=O)N(CC(=O)Nc2cc(C)on2)Cc2ccc(F)cc2)cc1 | -11.5
2 | COc1cnn(-c2ccc(C)cc2)c(=O)c1SCc1ccccc1 | -20.9
3 | CN(C)CCCN(C(=O)C1=COCCO1)c1nc2ccc(Br)cc2s1.Cl | -67.2
4 | CCOc1ccc(C(=O)NN2C(=O)C3C4C=CC(O4)C3C2=O)cc1 (stereo not drawn) | -14
5 | Cc1ccc(NN2C(=O)C=C(c3ccc(Cl)cc3)C2=O)cc1 | 13.9
6 | Cc1ccc(-n2ncc3c2CC(C)(C)CC3NC(=O)CCn2cncn2)cc1 (stereo not drawn) | -76.8
7 | C=CCN(C(=O)CCC(=O)Nc1cc(C)on1)C(C(=O)NC1CCCC1)c1ccc(C)cc1 (stereo not drawn) | 0.416
8 | CCCOc1ccc(/C=N/NC(=O)C(C)Sc2ccccn2)cc1OCC (stereo not drawn) | 14.9
9 | COc1ccc(C(=O)Nc2ccc(N3CCN(C)CC3)cc2)cc1[N+](=O)[O-] | -38.5
10 | CCN1C(=O)NC(=O)/C(=C/c2cc(C)n(-c3sc(C)c(C)c3C#N)c2C)C1=O | -4.66
11 | COc1cc(OC)cc(C(=O)N2CCN(Cc3ccccc3[N+](=O)[O-])CC2)c1.O=C(O)C(=O)O | -46.5
12 | CC(C)NC(=S)N/N=C1\CCCCc2ccccc21 | -21.1
13 | O=C(NCC1CCN(Cc2ccc(F)cc2)CC1)Nc1cc(F)ccc1F | -65.1
14 | CCOc1ccc(-c2nnc3ccc(SCC(=O)NCc4ccco4)nn23)cc1 | -8.72
15 | COc1ccc(C)cc1N(CC(=O)N1CCOCC1)S(C)(=O)=O | 21.2
16 | CC1(C)Oc2ccc3ccc(=O)oc3c2[C@@H](O)[C@H]1O | 15.5
17 | COc1ccc(OC)c(S(=O)(=O)N2CCCC(C(=O)NCc3ccco3)C2)c1 (stereo not drawn) | -5.29
18 | O=C(NNC(=S)NC(=O)c1ccccc1[N+](=O)[O-])c1ccccc1[N+](=O)[O-] | 15.1
19 | O=C1C=C(NCc2ccc3c(c2)OCO3)CC(c2ccccc2)C1 (stereo not drawn) | -76.9
20 | Cc1c(C(=O)N2CCN(c3ccc([N+](=O)[O-])cc3)CC2)sc2ncn(CC(=O)N3CCOCC3)c(=O)c12 | -62.2
21 | N#Cc1ccccc1Cn1cc(C(=O)c2ccccc2F)c2ccccc21 | 4.67

Row | Compound | hERG current change (%, negative = inhibition) at 10uM [%]
22 | COc1ccc2c(=O)c3c(=O)n(Cc4ccco4)c(-c4ccc(C)cc4)nc3oc2c1 | -53.3
23 | O=C(CN(C(=O)c1csnn1)c1cccc2c1CCCC2)NCc1ccccc1 | -5.19
24 | Cn1nc(NC(=O)C2CCC2C(=O)O)c2c(F)cccc21 (stereo not drawn) | -0.347
25 | O=C(COc1ccc(Cl)cc1)Nc1ccc(N2CCN(C(=O)c3ccco3)CC2)cc1 | -21.1
26 | COc1ccc(/C=N/c2nc3ccccc3n2CCN2CCCCC2)cc1OC | -14.3
27 | Cc1ccc(NC2c3ncccc3C(=O)N2C2CCCCC2)cc1 (stereo not drawn) | 5.93
28 | Cc1c(Br)c([N+](=O)[O-])nn1CC(=O)N1CCN(Cc2ccccc2)CC1 | -56.4
29 | Cc1ccc(NC(=O)N2CCC(C(=O)NCc3ccc(F)cc3)CC2)cc1 | -52.2
30 | O=C(CNC(=O)OCc1ccccc1)Nc1ccc(Br)cc1C(=O)c1ccccc1 | -15.1
31 | CCOc1ccc(NC(=O)CSCC(=O)O)cc1 | 1.8
32 | O=C(NCCNC(=O)c1ccccc1Br)c1ccccc1Br | 8.51
33 | CSc1ncc(C(=O)Nc2ccccc2C)c(C)n1 | 12.5
34 | C[n+]1cc(-c2ccccc2)n2c1CCCCC2.[I-] | 4.03
35 | CC1=C(C(=O)N2CCCC(N3CCN(c4cccc(C(F)(F)F)c4)CC3)C2)OCCO1 (stereo not drawn) | -17.9
36 | CC(C)N1CCN(C(=O)c2ccc(OC3CCN(CCc4ccccc4)CC3)cc2)CC1 | -0.0142
37 | Cc1cccn2c(=O)c(/C=C(\C#N)S(=O)(=O)c3ccccc3)c(N3CCN(c4ccccc4)CC3)nc12 | 9.12
38 | COc1ccc(NC(=O)C2CC(=O)N(Cc3ccco3)C2)cc1Cl (stereo not drawn) | -4.14
39 | Fc1ccc2nc(C3CCCCN3Cc3nc(CC4CC4)no3)[nH]c2c1 (stereo not drawn) | 0.821
40 | CCC(C)NC(=O)C1c2ccccc2C(=O)N1Cc1cc(OC)ccc1OC (stereo not drawn) | 9.25
41 | CCCNc1c(NS(=O)(=O)c2ccc3c(c2)CCCC3)c(=O)oc2ccccc12 | 8.8
42 | CC(C)c1ccc(N(CC(=O)N/N=C/c2ccc(OC3CSC3)cc2)S(=O)(=O)c2ccccc2)cc1 | 12.8
